# Measurements from PubChem BioAssay.
# The source made the active and inactive calls.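 How the source made its calls: active means inhibition above 20% together with a positive visual image hit; inconclusive means visual image hit but inhibition not above 20%; inactive means no visual image hit.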
# Assay: inhibitors of TNFa-induced NFkB p65 translocation, primary screen, imaging, HUVEC, MLSMR starter and 10KST1 sets (AID 438);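 further: compound added about 3h40 before a 20 min TNFalpha stimulation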;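 on inhibition: signal is the nuclear over cytoplasmic p65 intensity ratio per well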
# Conditions: HUVEC TNFa-induced p65 nuclear translocation; cell count: measured here: nuclei count (cytotoxicity indicator), at 2.08 µM; inhibition: at 2 µM, stronger effect = higher value, 0% TNFa-plus-vehicle, 100% no-TNFa wells
SMILES,cell count,inhibition
Cc1ccc(-c2nnc(SC(C)C#N)n2N)cc1 (stereo not given),516,-3.8% (inactive)
CCOc1ccc2[nH]cc(C(=O)N3CCN(CC)CC3)c(=O)c2c1,498,-16.7% (inactive)
Cn1nnnc1SCC(=O)N1CCN(c2ccccc2)CC1,400,-0.2% (inactive)
CC(C)c1nc(N2CCN(C(=O)c3ccco3)CC2)c2c3c(sc2n1)CCCC3,748,-9.7% (inactive)
CCOc1ccc(OCC)c(NC(=O)CN2CCN(C(=O)c3ccco3)CC2)c1,554,-19.4% (inactive)
O=C(COC(=O)c1cc(S(=O)(=O)N2CCOCC2)cs1)c1ccccc1,692,-5.5% (inactive)
Cn1c(=O)c2c(-c3ccncc3)c3c(nc2n(C)c1=O)-c1ccccc1C3=O,637,0% (inactive)
Nc1c(N2CCCCC2)c(=O)[nH]c(=O)n1-c1ccccc1,751,2.4% (inactive)
CC(=O)Nc1ccc(S(=O)(=O)N2CCN(C(=O)CCC3CCCC3)CC2)cc1,312,-0.8% (inactive)
COc1cccc(C2CC(c3ccccc3)n3ncnc3N2)c1 (stereo not given),564,4.1% (inactive)
CCOc1ccc2oc(-c3ccccc3)c(C(=O)N3CCN(CCO)CC3)c2c1,649,-14.6% (inactive)
Cc1cc(NCCN2CCOCC2)n2nc(C)c(-c3ccccc3)c2n1,685,-8.9% (inactive)
COCc1cc(C)nc(Nc2ccc(C)cc2C)c1C#N,635,-12.3% (inactive)
COc1ccccc1-c1nnc(SCC(=O)N2CC(C)CC(C)C2)o1 (stereo not given),351,11.1% (inactive)
CC(=O)c1cc2c(cc1NC(=O)CN1CCN(C(=O)c3ccco3)CC1)OCO2,410,-6.1% (inactive)
COc1cccc(C2=NOC(C(=O)Nc3cc(C)nn3-c3ccccc3)C2)c1OC (stereo not given),570,-6.2% (inactive)
O=C(O)C1CCCN1c1ncnc2c1oc1ccccc12 (stereo not given),626,-4.4% (inactive)
Cc1ccc(OC(=O)CCC(=O)OCCCC(F)(F)C(F)(F)F)cc1,403,-3% (inactive)
O=S(=O)(c1cccc(S(=O)(=O)N2CCC(N3CCCCC3)CC2)c1)N1CCOCC1,725,-4.8% (inactive)
CNc1ccc(C(O)(C(F)(F)F)C(F)(F)F)cc1C(O)(C(F)(F)F)C(F)(F)F,667,3.3% (inactive)

SMILES,cell count,inhibition
Cc1cc(C)n2nc(SCc3nc4ccccc4[nH]3)nc2n1,789,-6.3% (inactive)
Cc1cccc(C(=O)N(C)c2nnc(-c3ccncc3)s2)c1,346,-10.7% (inactive)
CCOC(=O)c1c(C)n(C)c2c(C)cc(O)c(OC(C)=O)c12,292,-5% (inactive)
C=CCOC(=O)C1=C(C)NC(=O)NC1c1cn(-c2ccccc2)nc1-c1cccs1 (stereo not given),663,-18.8% (inactive)
CCOc1ccccc1NC(=O)C1CCCN(S(=O)(=O)c2cccc3cccnc23)C1 (stereo not given),717,0% (inactive)
CCOc1ccccc1Nc1nnc(SCC(=O)N2CCCC2)s1,655,1% (inactive)
COC(=O)/C=c1\sc2ncnn2c1=O,286,-11% (inactive)
CN(C)CCNc1oc(-c2ccccc2F)nc1C#N,648,7.1% (inactive)
O=C(C1CCN(c2nnc(-n3cccc3)s2)CC1)N1CCN(Cc2ccc3c(c2)OCO3)CC1,707,-9.2% (inactive)
COc1ccccc1NC(=O)C1(C)Cc2ccccc2C(=O)O1 (stereo not given),640,12.4% (inactive)
O=C(Cn1cnc2c(cnn2-c2ccc(F)cc2)c1=O)N1CCN(c2ccccc2)CC1,341,-6% (inactive)
Cc1ccnc(N2CCN(C(=O)CSc3nc4ccccc4nc3N3CCCCC3)CC2)c1,451,-9.8% (inactive)
Cc1cccc(C)c1NC(=O)c1cc(S(=O)(=O)N2CCOCC2)ccc1F,341,10.3% (inactive)
Cc1cc2ccccc2n1CCNC(=O)C1CC1,709,-6.9% (inactive)
COc1ccc(C)cc1NC(=O)CCN1CCCC1,257,-1.2% (inactive)
COCCn1nnnc1C(c1ccc(OC)cc1)N1CCN(c2ccccc2F)CC1 (stereo not given),476,-1.9% (inactive)
CCOc1ccc(NC(=O)CCN2CCN(c3ccccc3)CC2)cc1,696,-6.4% (inactive)
CC(C)Cc1n[nH]c(=O)[nH]1,742,-25.9% (inactive)
CC(=O)C1=C(O)C(=O)N(C2CCCCC2)C1c1ccccc1 (stereo not given),467,-10.8% (inactive)
Cc1nn(-c2ccccc2)c2c1C(O)n1c(nc3ccccc31)S2 (stereo not given),453,2.5% (inactive)
